In the supplement of paper PMC8728848:
The entries come from a sample that favours the strongest signals as a whole.

Key:
Assay in all cases: glycan array binding signal (z-score within array); higher = stronger binding
Settings in all cases: glycan notation: IUPAC condensed, linker removed
[1] = biological target: Fuc(a1-2)Gal(b1-3)GalNAc(b1-3)Gal(a1-4)Gal(b1-4)Glc
In short: (§1)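 The binding signal is a Z-score computed within each array. Data were drawn from 3228 arrays in the Consortium for Functional Glycomics database, restricted to those with a known protein sequence. Scores were averaged over arrays of the same protein sequence at different concentrations or buffers, and over linkers, and negative values can be taken as non-binding.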

[2] = biological target: Fuc(a1-2)Gal(b1-3)GlcNAc(b1-3)Gal(b1-4)Glc
In short: as §1

[3] = biological target: Fuc(a1-2)Gal(b1-3)[Fuc(a1-4)]GlcNAc
In short: as §1

Fuc(a1-2)Gal(b1-4)Glc = biological target: Fuc(a1-2)Gal(b1-4)Glc
In short: as §1

[4] = biological target: Fuc(a1-2)[Gal(a1-3)]Gal(b1-4)GlcNAc(b1-2)Man(a1-3)[Fuc(a1-2)[Gal(a1-3)]Gal(b1-4)GlcNAc(b1-2)Man(a1-6)]Man(b1-4)GlcNAc(b1-4)GlcNAc
In short: as §1

[5] = biological target: Fuc(a1-2)[Gal(a1-4)]Gal(b1-4)GlcNAc
In short: as §1

[6] = biological target: Fuc(a1-2)[GalNAc(a1-3)]Gal(b1-3)GlcNAc(b1-2)Man(a1-3)[Fuc(a1-2)[GalNAc(a1-3)]Gal(b1-3)GlcNAc(b1-2)Man(a1-6)]Man(b1-4)GlcNAc(b1-4)GlcNAc
In short: as §1

[7] = biological target: Fuc(a1-2)[GalNAc(a1-3)]Gal(b1-4)[Fuc(a1-3)]GlcNAc(b1-3)GalNAc
In short: as §1

[8] = biological target: Fuc(a1-3)[Gal(b1-4)]GlcNAc(b1-6)GalNAc
In short: as §1

[9] = biological target: Gal(a1-3)Gal(b1-3)GlcNAc(b1-2)Man(a1-3)[Gal(a1-3)Gal(b1-3)GlcNAc(b1-2)Man(a1-6)]Man(b1-4)GlcNAc(b1-4)GlcNAc
In short: as §1

[10] = biological target: Gal(a1-3)Gal(b1-3)GlcNAc(b1-3)GalNAc
In short: as §1

Gal(a1-3)GalNAc = biological target: Gal(a1-3)GalNAc
In short: as §1

Gal(b1-3)Gal = biological target: Gal(b1-3)Gal
In short: as §1

Gal(b1-3)Gal(b1-4)GlcNAc = biological target: Gal(b1-3)Gal(b1-4)GlcNAc
In short: as §1

Gal(b1-3)GalNAc = biological target: Gal(b1-3)GalNAc
In short: as §1

[11] = biological target: Gal(b1-3)GalNAc(a1-3)[Fuc(a1-2)]Gal(b1-4)Glc
In short: as §1

Gal(b1-3)GalNAc(b1-3)Gal = biological target: Gal(b1-3)GalNAc(b1-3)Gal
In short: as §1

[12] = biological target: Gal(b1-3)GalNAc(b1-4)Gal(b1-4)Glc
In short: as §1

[13] = biological target: Gal(b1-3)GalNAc(b1-4)[Neu5Ac(a2-3)]Gal(b1-4)Glc
In short: as §1

Gal(b1-3)GlcNAc6S = biological target: Gal(b1-3)GlcNAc6S
In short: as §1

[14] = biological target: Gal(b1-3)[Fuc(a1-4)]GlcNAc
In short: as §1

[15] = biological target: Gal(b1-3)[GlcNAc(b1-6)]GalNAc
In short: as §1

[16] = biological target: Gal(b1-3)[Neu5Ac(a2-6)]GalNAc
In short: as §1

Gal(b1-4)Glc6S = biological target: Gal(b1-4)Glc6S
In short: as §1

[17] = biological target: Gal(b1-4)GlcNAc(b1-2)Man(a1-3)Man(b1-4)GlcNAc(b1-4)GlcNAc
In short: as §1

[18] = biological target: Gal(b1-4)GlcNAc(b1-2)Man(a1-3)[GlcNAc(b1-4)][Gal(b1-4)GlcNAc(b1-2)Man(a1-6)]Man(b1-4)GlcNAc(b1-4)GlcNAc
In short: as §1

[19] = biological target: Gal(b1-4)GlcNAc(b1-2)[Gal(b1-4)GlcNAc(b1-6)]Man(a1-6)[Gal(b1-4)GlcNAc(b1-2)Man(a1-3)]Man(b1-4)GlcNAc(b1-4)[Fuc(a1-6)]GlcNAc
In short: as §1

[20] = biological target: Gal(b1-4)GlcNAc(b1-3)Gal(b1-4)GlcNAc(b1-3)GalNAc
In short: as §1

[21] = biological target: Gal3S(b1-4)[Fuc(a1-3)]GlcNAc
In short: as §1

Gal3S6S(b1-4)GlcNAc6S = biological target: Gal3S6S(b1-4)GlcNAc6S
In short: as §1

Gal6S(b1-4)GlcNAc6S = biological target: Gal6S(b1-4)GlcNAc6S
In short: as §1

GlcA(b1-6)Gal = biological target: GlcA(b1-6)Gal
In short: as §1

[22] = biological target: GlcNAc(a1-6)Gal(b1-4)GlcNAc
In short: as §1

[23] = biological target: GlcNAc(b1-2)Man(a1-3)[GlcNAc(b1-4)][GlcNAc(b1-2)Man(a1-6)]Man(b1-4)GlcNAc(b1-4)[Fuc(a1-6)]GlcNAc
In short: as §1

[24] = biological target: GlcNAc(b1-3)Gal(b1-4)GlcNAc(b1-3)Gal(b1-4)GlcNAc(b1-3)Gal(b1-4)GlcNAc(b1-2)Man(a1-3)[GlcNAc(b1-3)Gal(b1-4)GlcNAc(b1-3)Gal(b1-4)GlcNAc(b1-3)Gal(b1-4)GlcNAc(b1-2)Man(a1-6)]Man(b1-4)GlcNAc(b1-4)[Fuc(a1-6)]GlcNAc
In short: as §1

[25] = biological target: GlcNAc(b1-3)[GlcNAc(b1-4)][GlcNAc(b1-6)]GlcNAc
In short: as §1

[26] = biological target: Man(a1-2)Man(a1-6)[Man(a1-3)]Man(a1-6)[Man(a1-2)Man(a1-2)Man(a1-3)]Man
In short: as §1

[27] = biological target: Man(a1-3)[Man(a1-6)]Man(a1-6)[Man(a1-3)]Man
In short: as §1

[28] = biological target: Neu5Ac(a2-3)Gal(b1-4)GlcNAc(b1-3)Gal(b1-4)[Fuc(a1-3)]GlcNAc
In short: as §1

[29] = biological target: Neu5Ac(a2-3)Gal(b1-4)[Fuc(a1-3)]GlcNAc(b1-3)Gal(b1-4)[Fuc(a1-3)]GlcNAc(b1-3)Gal(b1-4)[Fuc(a1-3)]GlcNAc
In short: as §1

[30] = biological target: Neu5Ac(a2-3)Gal(b1-4)[Fuc(a1-3)]GlcNAc6S
In short: as §1

[31] = biological target: Neu5Ac(a2-6)Gal(b1-4)GlcNAc
In short: as §1

[32] = biological target: Neu5Ac(a2-6)Gal(b1-4)GlcNAc(b1-2)[Neu5Ac(a2-6)Gal(b1-4)GlcNAc(b1-4)]Man(a1-3)[GlcNAc(b1-4)][Neu5Ac(a2-6)Gal(b1-4)GlcNAc(b1-2)[Neu5Ac(a2-6)Gal(b1-4)GlcNAc(b1-6)]Man(a1-6)]Man(b1-4)GlcNAc(b1-4)GlcNAc
In short: as §1

[33] = biological target: Neu5Ac(a2-6)Gal(b1-4)GlcNAc(b1-3)Gal(b1-4)GlcNAc
In short: as §1

[34] = biological target: Neu5Ac(a2-6)Gal(b1-4)GlcNAc(b1-3)GalNAc
In short: as §1

[35] = biological target: Neu5Ac(a2-8)Neu5Ac(a2-8)Neu5Ac(a2-8)Neu5Ac(a2-3)[GalNAc(b1-4)]Gal(b1-4)Glc
In short: as §1

[36] = biological target: Neu5Ac9Ac(a2-3)Gal(b1-4)GlcNAc
In short: as §1

[37] = biological target: Neu5Gc(a2-8)Neu5Gc(a2-3)Gal(b1-4)GlcNAc
In short: as §1

B1: CFEM-PPl (Pichia pastoris), F2QPV1 (protein)
chain: AVATPPACLLACAAEVVKESSDCDALNNIQCICENEGSAIHACLESTCPDGLSSTALQSFEDVCESVGTEANLDE
Question: B1 was tested. Which “glycan array binding signal (z-score)” value [1] did it give?
Answer: -0.182

Question: What about the “glycan array binding signal (z-score)” value [2] of the same binder?
Answer: -0.261

Question: What about the “glycan array binding signal (z-score)” value [3] of the same binder?
Answer: -0.299

Question: And the “glycan array binding signal (z-score)” value (Fuc(a1-2)Gal(b1-4)Glc)?
Answer: -0.216

Question: What about the “glycan array binding signal (z-score)” value [4] of the same binder?
Answer: -0.252

Question: And the “glycan array binding signal (z-score)” value [5]?
Answer: -0.168

Question: And the “glycan array binding signal (z-score)” value [6]?
Answer: -0.271

Question: And the “glycan array binding signal (z-score)” value [7]?
Answer: 2.17

Question: And the “glycan array binding signal (z-score)” value [8]?
Answer: 0.273

Question: What about the “glycan array binding signal (z-score)” value [9] of the same binder?
Answer: -0.051

Question: What about the “glycan array binding signal (z-score)” value [10] of the same binder?
Answer: -0.151

Question: And the “glycan array binding signal (z-score)” value (Gal(a1-3)GalNAc)?
Answer: -0.249

Question: What about the “glycan array binding signal (z-score)” value (Gal(b1-3)Gal) of the same binder?
Answer: 8.35

Question: What about the “glycan array binding signal (z-score)” value (Gal(b1-3)Gal(b1-4)GlcNAc) of the same binder?
Answer: 4.73

Question: What about the “glycan array binding signal (z-score)” value (Gal(b1-3)GalNAc) of the same binder?
Answer: 4.58

Question: And the “glycan array binding signal (z-score)” value [11]?
Answer: 0.63

Question: And the “glycan array binding signal (z-score)” value (Gal(b1-3)GalNAc(b1-3)Gal)?
Answer: 7.59

Question: And the “glycan array binding signal (z-score)” value [12]?
Answer: 11.5

Question: What about the “glycan array binding signal (z-score)” value [13] of the same binder?
Answer: 1.48

Question: What about the “glycan array binding signal (z-score)” value (Gal(b1-3)GlcNAc6S) of the same binder?
Answer: 0.224

Question: What about the “glycan array binding signal (z-score)” value [14] of the same binder?
Answer: -0.109

Question: And the “glycan array binding signal (z-score)” value [15]?
Answer: 1.52

Question: And the “glycan array binding signal (z-score)” value [16]?
Answer: 8.06

Question: What about the “glycan array binding signal (z-score)” value (Gal(b1-4)Glc6S) of the same binder?
Answer: 0.326

Question: And the “glycan array binding signal (z-score)” value [17]?
Answer: -0.158

Question: And the “glycan array binding signal (z-score)” value [18]?
Answer: -0.371

Question: And the “glycan array binding signal (z-score)” value [19]?
Answer: 0.199

Question: And the “glycan array binding signal (z-score)” value [20]?
Answer: -0.058

Question: What about the “glycan array binding signal (z-score)” value [21] of the same binder?
Answer: -0.308

Question: And the “glycan array binding signal (z-score)” value (Gal3S6S(b1-4)GlcNAc6S)?
Answer: -0.019

Question: What about the “glycan array binding signal (z-score)” value (Gal6S(b1-4)GlcNAc6S) of the same binder?
Answer: 0.881

Question: And the “glycan array binding signal (z-score)” value (GlcA(b1-6)Gal)?
Answer: 1.49

Question: What about the “glycan array binding signal (z-score)” value [22] of the same binder?
Answer: 1.68

Question: And the “glycan array binding signal (z-score)” value [23]?
Answer: -0.286

Question: What about the “glycan array binding signal (z-score)” value [24] of the same binder?
Answer: -0.05

Question: And the “glycan array binding signal (z-score)” value [25]?
Answer: -0.262

Question: And the “glycan array binding signal (z-score)” value [26]?
Answer: -0.274

Question: And the “glycan array binding signal (z-score)” value [27]?
Answer: -0.201

Question: What about the “glycan array binding signal (z-score)” value [28] of the same binder?
Answer: -0.181

Question: What about the “glycan array binding signal (z-score)” value [29] of the same binder?
Answer: -0.258

Question: What about the “glycan array binding signal (z-score)” value [30] of the same binder?
Answer: -0.175

Question: What about the “glycan array binding signal (z-score)” value [31] of the same binder?
Answer: -0.156

Question: And the “glycan array binding signal (z-score)” value [32]?
Answer: -0.31

Question: What about the “glycan array binding signal (z-score)” value [33] of the same binder?
Answer: -0.404

Question: What about the “glycan array binding signal (z-score)” value [34] of the same binder?
Answer: -0.218

Question: What about the “glycan array binding signal (z-score)” value [35] of the same binder?
Answer: -0.099

Question: And the “glycan array binding signal (z-score)” value [36]?
Answer: -0.318

Question: And the “glycan array binding signal (z-score)” value [37]?
Answer: -0.14
